Bioassay records deposited in PubChem BioAssay by National Center for Advancing Translational Sciences (NCATS).
Rab9 prom act: qHTS Assay for Rab9 Promoter Activators; Potency, µM (doses to about 9.22 µM), for inactives: at the highest dose activation, negative = inhibition, most hits filed as activators; actives 2.8% (n = 320,000); Huh7 Rab9 promoter-luciferase reporter, luminescence, 24 h; further: % of control where 0% means no effect; nearly all actives have a fitted effect of over 60% in size
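Huh7 cells stably carrying Rab9 promoter–luciferase reporter, plated 1500 cells/well, compound added after 2 h and incubated 24 h at 37 °C; luciferase luminescence then read after 10 min with detection reagent.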
ELG1 genotoxic: qHTS screen for small molecules that induce genotoxicity in human embryonic kidney (HEK293T) cells expressing luciferase-tagged ELG1. HEK293T ELG1-luciferase reporter, luminescence, 16 h. Potency, µM (highest dose often 46 µM), inactives show at the top dose activity change, positive = activation, most hits filed as activators. actives 1.3% (n = 330,000). AID 504466, 2011; further: % of control where 0% means no effect; nearly all actives have a fitted effect of over 60% in size
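Cells (2,000/well) expressing the ELG1-luciferase fusion are dosed by pin tool and kept 16 hr at 37 °C, 5% CO2. Signal comes from ONE-Glo luciferase reagent after 30 min at room temperature.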
FLuc counter: qHTS profiling assay for firefly luciferase inhibitor/activator using purifed enzyme and Km concentrations of substrates (counterscreen for miR-21 project). Luciferin 4-monooxygenase (Photinus pyralis), P08659. purified FLuc, Km substrates, luminescence inhibition. Potency, µM (highest dose often 57.5 µM), inactives show at the top dose activity change, negative = inhibition, hits mostly inhibitors. actives 6.9% (n = 360,000);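 further: plate controls were vehicle for no effect and reference inhibitor for full effect; nearly all actives have a fitted effect of over 55% in size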
Target sequence (P08659 whole entry, looked up): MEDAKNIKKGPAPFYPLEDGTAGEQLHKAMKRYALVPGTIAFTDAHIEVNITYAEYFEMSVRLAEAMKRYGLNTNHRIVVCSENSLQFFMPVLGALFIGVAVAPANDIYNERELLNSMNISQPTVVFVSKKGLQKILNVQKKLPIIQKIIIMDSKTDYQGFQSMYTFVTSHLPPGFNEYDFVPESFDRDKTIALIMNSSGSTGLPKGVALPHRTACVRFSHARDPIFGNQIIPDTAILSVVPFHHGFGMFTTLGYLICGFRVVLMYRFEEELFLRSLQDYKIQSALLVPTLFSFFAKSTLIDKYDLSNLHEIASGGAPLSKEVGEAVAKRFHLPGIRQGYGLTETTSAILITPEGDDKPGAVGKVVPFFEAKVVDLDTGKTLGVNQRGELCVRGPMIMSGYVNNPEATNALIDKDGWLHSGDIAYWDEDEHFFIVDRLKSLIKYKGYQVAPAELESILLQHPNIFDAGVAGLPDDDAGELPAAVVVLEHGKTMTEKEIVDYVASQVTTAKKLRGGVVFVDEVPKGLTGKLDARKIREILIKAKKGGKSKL
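Biochemical qHTS of compounds, final roughly 60 µM downward over six points, against 10 nM purified firefly luciferase using Km concentrations of substrates (10 uM D-luciferin, 10 uM ATP) in Tris acetate pH 7.5 buffer; luminescence output.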
ELG1 DNA repair: qHTS screen for small molecules that inhibit ELG1-dependent DNA repair in human embryonic kidney (HEK293T) cells expressing luciferase-tagged ELG1; actives 2.3% (n = 330,000); HEK293T ELG1-luciferase reporter, luminescence, 16 h; DNA damage induced by 5-fluorouridine; Potency, µM (highest dose often 46.1 µM), inactives show at the highest dose activity change, negative = inhibition, usual class: inhibitors; AID 504467, 2011; further: on the % scale 0 is the no-effect control and ±100 the full control effect; nearly all actives have a fitted effect of over 55% in size
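Luminescence from the luciferase reporter, measured 30 min after ONE-Glo reagent at room temperature, was the read-out. Beforehand, 2,000 cells per well were exposed for 16 hr at 37 °C to 5-fluorouridine together with compound or vehicle.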
NPC1 promoter act: qHTS Assay for NPC1 Promoter Activators; Potency, µM (top dose mostly 9.22 µM), inactives show at the top dose activation, usual class: activators; Huh7 NPC1 promoter luciferase reporter, 24 h; actives 2.4% (n = 320,000); further: % of control where 0% means no effect; nearly all actives have a fitted effect of over 60% in size
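Huh7 cells stably carrying NPC1 promoter–luciferase, plated in Opti-MEM with 10% FBS for 2 h, were exposed to compound in DMSO for 24 h at 37 °C; luciferase reagent was added for 10 min and luminescence read.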
SMN2 splice up: qHTS Assay for Enhancers of SMN2 Splice Variant Expression. AID 1458, 2008. HEK293 SMN2-luciferase splicing reporter, luminescence, 30-36 h. actives 2.8% (n = 210,000). Potency, µM (top dose mostly 46.1 µM), without a hit: top-dose activity change, positive = activation, most hits filed as activators; further: % of control where 0% means no effect; nearly all actives have a fitted effect of over 55% in size
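qHTS luciferase splicing reporter: luminescence rises when SMN2 exon 7 is included in transfected HEK293 cells. Compound exposure lasted 30-36 h at 37C, with 4.5 mM final sodium butyrate as control, followed by a ONE-Glo read.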
* marks the source's active call; other numbers are inactive results; u = inconclusive; x = no result given; [ ] = another dose, or the depositor's remark. The list is not random: actives were taken first. Their share in the collection is about 9.4%. The call rests on the fitted dose curve; in most records, active means well fitted curve in the direction sought with a large enough effect; inconclusive means small, poorly fitted or top-dose-only effect, or another doubt; inactive means no such curve, though single readings can be large; an effect the other way counts as inactive or inconclusive. Potency means the concentration at half of the fitted maximal effect.

SMILES	Rab9 prom act	ELG1 genotoxic	FLuc counter	ELG1 DNA repair	NPC1 promoter act	SMN2 splice up
CN(C(=O)CSc1nc2ccc(NC(=O)CCc3ccccc3)cc2s1)c1ccccc1	x	x	-12.3%	x	x	x
O=C(Nc1ccc(Cl)cc1)/C(=C/c1cccc(O)c1)c1nc2ccccc2s1	-14.8%	-16.6%	u	25.9µM*	-9.4%	-105.3%
Cc1csc2nc(-c3cccc(NS(C)(=O)=O)c3)cn12	x	x	26.9µM*	x	x	x
COc1ccc(/C(C)=N/Nc2nncc3ccccc23)cc1	0.708µM*	u	1.35µM*	u	1.58µM*	x
O=C(O)/C=C\C(=O)Nc1ccccc1C#Cc1ccc(Br)cc1	16.1%	12.6%	26.9µM*	u	-0.6%	-5.2%
Cc1cc(C)c(NC(=O)Cn2ccn(-c3cccc(Cl)c3)c(=O)c2=O)c(C)c1	x	x	-17.7%	x	x	x
COc1cc(NC(=O)c2oc3ccccc3c2C)ccc1NC(=O)c1ccco1	u	-5.5%	5.36µM*	-22.5%	24.8%	x
CCC(C)c1ccc(NC(=O)Nc2cccnc2)cc1 (stereo not given)	4.47µM*	u	1.69µM*	u	1.78µM*	x
CCCCn1c(SCc2nc3ccccc3s2)nc2ccccc2c1=O	-4.2%	7.4%	-1.0%	-13.1%	-2.0%	-49.1%
COc1cccc(C(=O)N(Cc2nc(-c3ccc(Cl)cc3)no2)C(C)C)c1OC	x	x	-9.0%	x	x	-14.8%
O=C(O)/C(=N/NC(=O)c1ccc(Cl)cc1)c1ccccc1	2.0%	6.7%	16.9µM*	18.0%	-5.2%	x
Cc1ccc(-n2nnnc2SCC(=O)NC(=O)Nc2ccc3c(c2)OCCO3)cc1	u	14.9%	21.3µM*	u	27.9%	19.1%
CC(C)NC(=O)Cn1c(=O)nc(-c2ccccc2)c2ccccc21	x	x	1.6%	x	x	x
O=C(COc1ccc(Cc2ccccc2)cc1)c1ccc(F)cc1	23.9%	9.1%	8.49µM*	u	26.7%	2.9%
CC(=O)C1=C(c2ccccc2)N(C(C)=O)n2c(nnc2C2CCCCC2)S1	x	x	1.5%	x	x	x
Clc1cccc(CSc2ccc(-c3cccnc3)nn2)c1	-2.1%	5.4%	u	5.5%	-2.2%	-1.1%
Cc1ccc(C2=NN(CC(=O)NCCc3ccc(Cl)cc3)C(=O)CC2)cc1	x	x	-12.3%	x	x	x
Cc1ccc(-c2nnc(N3CCN(C(=O)COc4ccccc4)CC3)c3ccccc23)cc1	-2.5%	-20.3%	-0.9%	20.6µM*	-5.7%	-53.8%
OCc1ccc2c(c1)c(-c1ccc3c(c1)OCCO3)c(-c1ccccc1)n2-c1ccccc1	0.0%	-8.9%	0.9%	16.4µM*	6.4%	x
COc1ccc(-c2nnn(CC(=O)N3CCN(c4ccc(F)cc4)CC3)n2)cc1	-0.3%	0.8%	-0.5%	9.8%	-5.3%	x
CCSc1ncc(Cl)c(C(=O)N(Cc2ccccc2Cl)C2CCS(=O)(=O)C2)n1 (stereo not given)	x	x	7.3%	x	x	6.7%
COc1ccccc1NCC(=O)c1ccc(Cl)cc1	9.7%	0.4%	16.9µM*	-0.4%	0.7%	x
Cc1nc(N2CCCC2)c2c(C(=O)Nc3ccc(C)c(Cl)c3)c(C)oc2n1	x	x	-2.2%	x	x	x
O=C(CSc1ncn[nH]1)N/N=C/c1ccc(Br)cc1	0.1%	0.8%	15.1µM*	-2.9%	0.9%	x
CC(C)(C)c1cc(C(C)(C)C)c2oc(=O)c(-c3nc4ccc(C(=O)O)cc4[nH]3)cc2c1	-2.1%	x	u	x	0.2%	x
SMILES	Rab9 prom act	ELG1 genotoxic	FLuc counter	ELG1 DNA repair	NPC1 promoter act	SMN2 splice up
CN(C)c1ccc(/C=C/c2cccc[n+]2[O-])cc1	2.51µM*	u	19µM*	u	u	x
Cc1ccc(C(=O)NC(Cc2c[nH]c3ccccc23)C(=O)O)cc1 (stereo not given)	1.3%	-0.1%	u	18.6%	2.6%	1.8%
CCc1ccccc1NC(=O)c1nnn(-c2ccc(F)cc2)c1C	x	x	12µM*	x	x	12.2%
CCc1ccc(NC(=O)CSC2=Nc3ccccc3C3=NC(CCC(=O)NCc4cccs4)C(=O)N23)cc1 (stereo not given)	x	x	-1.7%	x	x	x
CCn1cc2nc(SCC(=O)Nc3ccccc3C(F)(F)F)n(Cc3ccc(C)cc3)c(=O)c2n1	x	x	-12.8%	x	x	-3.9%
COc1ccc(C(=O)Nc2ccccc2C(=O)NC(Cc2c[nH]c3ccccc23)C(=O)O)cc1 (stereo not given)	-3.1%	2.8%	15.1µM*	16.3%	2.2%	-9.7%
Cc1cc(C(=O)NCCC2=CCCCC2)c(C)o1	10µM*	u	u	u	1µM*	11.2µM*
CCCn1c(C)nc2c(NCCCN(CCO)CCO)nc(C)nc21	x	x	x	x	x	-10.4%
COc1ccc2c3c(c(=O)oc2c1)C1O[C@](c2ccsc2)(Cc2cc(C#N)ccc21)O3	-1.2%[1.84 µM]	x	u	x	-2.5%[1.84 µM]	x
CCn1c(C)nc2cc(-c3nnc(-c4c(-c5ccccc5)noc4C)o3)ccc21	-11.4%	-6.9%	-1.1%	20.6µM*	-6.2%	x
C=C(C)COc1ccc(-c2[nH]ncc2-c2ccc(OC)cc2)c(O)c1	0.1%	-14.7%	-18.5%	u	1.1%	x
COc1ccc(CCNC(=O)c2ccc(Cn3c(=O)c4ccccc4n(CC(=O)C(C)(C)C)c3=O)cc2)cc1OC	x	x	3.0%	x	x	3.2%
CCS(=O)(=O)c1ccc(O)c(NC(=O)/C=C/c2ccc(Cl)cc2)c1	-2.4%	-3.9%	u	u	0.0%	x
Cc1cccc(/C=C2\Oc3cc(OS(C)(=O)=O)ccc3C2=O)c1	16.0%	8.6%	16.9µM*	2.7%	21.9%	-12.8%
CCCN(CCC)CCCNC(=O)C1CCN(c2nc3ccc(CC)cc3s2)CC1	x	x	12µM*	x	x	27.9%
C=CCOC(=O)N[C@@H](Cc1ccccc1)/C(C(=O)OC)=C(\C)NCc1ccccc1	x	x	x	x	x	10.2%
O=C(Nc1ccc(Cl)c(Cl)c1)Nc1nccs1	14.3%	-1.4%	13.5µM*	-8.5%	-18.0%	x
N=C1/C(=C\c2ccc(SCc3ccccc3)o2)C(=O)N=C2SC=NN12	-4.1%	3.5%	13.5µM*	-2.7%	-5.6%	8.2%
Cc1cc2ccccc2n1-c1ccc(C(=O)N2CCC(C(=O)NCc3ccc(Cl)cc3)CC2)s1	x	x	4.4%	x	x	x
COc1cc(/C=C(\C#N)c2nc3ccccc3o2)ccc1O	19.9%	u	7.57µM*	u	-2.5%	x
Cc1cc(C(=O)CSc2nnnn2-c2ccc(Cl)cc2)c(C)n1CC1CCCO1 (stereo not given)	-2.5%	13.2%	6.4%	0.0%	-3.5%	-8.4%
Cc1ccccc1OCC(=O)N(Cc1ccc(N(C)C)cc1)CC1CCCO1 (stereo not given)	x	x	-11.4%	x	x	-13.7%
C=C(C)CN(CC#N)CC(=C)C	x	x	x	x	x	7.9%[9.22 µM]
COc1cc2c(cc1OC)C1O[C@](CCCCN3C(=O)c4ccccc4C3=O)(C2)Oc2c1c(=O)oc1ccccc21	-4.6%[1.84 µM]	x	-4.0%[11.5 µM]	x	1.1%[1.84 µM]	x
CCCCN(C)S(=O)(=O)c1cc(-c2nnc3c4ccccc4c(C)nn23)ccc1C	x	x	-5.8%	x	x	x
